ELG1 repair inh: qHTS screen for small molecules that inhibit ELG1-dependent DNA repair in human embryonic kidney (HEK293T) cells expressing luciferase-tagged ELG1; AID 504467, 2011; HEK293T ELG1-luciferase reporter, luminescence, 16 h; DNA damage induced by 5-fluorouridine; hit rate 2.3% among 330,000; Potency, µM (top dose mostly 46.1 µM), for the others: at the highest dose activity change, negative = inhibition, most hits filed as inhibitors; also: potency is read from the fitted curve at half-maximal effect; nearly all actives have a fitted effect of over 55% in size
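DMSO vehicle served as the neutral condition. Each well held 2,000 cells given 5-fluorouridine plus compound; after 16 hr at 37 °C/5% CO2, ONE-Glo was added and luciferase measured 30 min later.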
Giardia killer: Small Molecules that selectively kill Giardia lamblia: qHTS | activity change, % at 7.66 µM, hits read low | AID 540267, 2011 | Giardia lamblia trophozoite viability | hit rate 0.15% among 340,000; in the data active = activity change below about -80%; inconclusive = between about -30% and that limit;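 also: parasites exposed to compound for two days anaerobically before the ATP read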
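Trophozoites 100 cells/well + cpd; 48 hrs, 37 deg C, anaerobic. ATPLite 1-Step added, 15-30 min RT, luminescence read (ATP-based viability).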
Sfp inh: qHTS Assay for Inhibitors of Bacillus subtilis Sfp phosphopantetheinyl transferase (PPTase); Potency, µM, for inactives: largest response in the series, negative = inhibition, usual class: inhibitors; Biochemical Sfp PPTase activity, qHTS; AID 1490, 2009; hit rate 3.5% among 310,000;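 also: the enzyme is Sfp with the accession as filed and its product quenches rhodamine fluorescence; potency is read from the fitted curve at half-maximal effect; 0% = enzyme reaction without inhibitor and -100% = no enzyme wells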
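Fluorescence-quenching assay: 15 nM Sfp-PPTase preincubated 15 min at room temperature with compound, then 5 uM rhodamine-CoA and 12.5 uM BHQ-2-labelled YbbR peptide added. Fluorescence (ex 525/em 598 nm) read at start and after 30 min; difference gives rate.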
Coupling enz: qHTS Assay for Inhibitors of Fructose-1,6-bisphosphate Aldolase from Giardia Lamblia: Coupling assay counterscreen. hit rate 0.67% among 290,000. activity change, negative = inhibition, % at 58.2 µM, hits read low. coupling enzyme system counterscreen, AmpLite Red fluorescence; in the data active = activity change below about -30%
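Activity here indicates interference with the coupling reaction, not aldolase inhibition. Compounds at 57.5 uM final met coupling enzymes for 10 min at RT; substrate and AmpLite Red detection followed, with a 525/598 nm fluorescence read after 20 min.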
The depositor's hits bear a star. Only some compounds are listed: those with a hit (about 5.5% of all), similar ones and a draw of the others. Unless noted, calls follow the shape of the dose curve; as a rule, active = well fitted curve in the direction sought with a large enough effect; inconclusive = small, poorly fitted or top-dose-only effect, or another doubt; inactive = no such curve, though single readings can be large; an effect the other way counts as inactive or inconclusive. Unless noted, % is scaled to controls: 0 for no effect and ±100 for the full control effect.

What do the screens show for `CCN(CC)S(=O)(=O)c1ccc(C(=O)N2CCN(CCN3C(=O)c4cccc5cccc(c45)C3=O)CC2)cc1`?
ELG1 repair inh: 4%; Sfp inh: 9%; Coupling enz: 0

How did Cc1ccccc1CN1C(=O)C(C)S/C1=N/N=C/c1ccco1 (stereo not given) do in these assays?
ELG1 repair inh: inconclusive; Giardia killer: 1; Sfp inh: 79µM*; Coupling enz: -6

Results for CN(c1ccccc1)c1nc(N)c([N+](=O)[O-])c(NCc2ccccc2)n1 ?
ELG1 repair inh: -16%; Giardia killer: 4; Sfp inh: 4%; Coupling enz: 0

Results for COC(=O)N[C@H](C[N+](=O)[O-])c1cccc(C)c1 ?
Sfp inh: -14%; Coupling enz: 3

Results for O=C(Nc1cccc(S(=O)(=O)N2CCCCC2)c1)c1ccc(OCC2CCCO2)cc1 (stereo not given) ?
ELG1 repair inh: 13µM*; Giardia killer: -21; Sfp inh: 17%; Coupling enz: -2

How did Cc1cc(N2CCOCC2)nc2ccccc12 do in these assays?
ELG1 repair inh: inconclusive; Giardia killer: 3; Sfp inh: 19%; Coupling enz: -2

Results for N#CC(c1nc2ccccc2nc1N1CCCC1)S(=O)(=O)c1cccs1 (stereo not given) ?
ELG1 repair inh: 8%; Giardia killer: -8; Sfp inh: 50µM*; Coupling enz: -21

How did COc1ccc(C2/C=C\CN(S(=O)(=O)c3ccc(C)cc3)CC(=O)N2Cc2ccc(F)cc2)cc1 (stereo not given) do in these assays?
ELG1 repair inh: 1%; Giardia killer: -21; Sfp inh: -1%; Coupling enz: 1

What do the screens show for `CNC(=S)NNc1nc(-c2ccccc2)c2cc(Cl)ccc2n1`?
Giardia killer: 12

How did CN(C)S(=O)(=O)c1ccc(C(=O)Nc2nnc(SCC(=O)NCC3CCCO3)s2)cc1 (stereo not given) do in these assays?
ELG1 repair inh: -1%; Giardia killer: -30; Sfp inh: 9%

How did O=C(OCC1OC(OC(=O)c2cc(O)c(O)c(OC(=O)c3cc(O)c(O)c(O)c3)c2)[C@@H](OC(=O)c2cc(O)c(O)c(OC(=O)c3cc(O)c(O)c(O)c3)c2)C(OC(=O)c2cc(O)c(O)c(OC(=O)c3cc(O)c(O)c(O)c3)c2)C1OC(=O)c1cc(O)c(O)c(OC(=O)c2cc(O)c(O)c(O)c2)c1)c1cc(O)c(O)c(OC(=O)c2cc(O)c(O)c(O)c2)c1 (stereo not given in full) do in these assays?
Sfp inh: 11µM*; Coupling enz: -23

Results for COCCN(CCOC)Cc1c(O)ccc2c1O/C(=C\c1ccco1)C2=O ?
ELG1 repair inh: -3%; Giardia killer: -12; Sfp inh: 40µM*; Coupling enz: -5

Results for CCOc1ccccc1N1CCN(c2ncnc3scc(-c4ccc(OC)cc4)c23)CC1 ?
ELG1 repair inh: 15µM*; Giardia killer: -2; Sfp inh: -6%; Coupling enz: -1

Results for CC1=CC(=O)C2C(C)(C)CCC[C@@]2(C)[C@@]1(O)CCc1ccoc1 (stereo not given in full) ?
Sfp inh: -8%; Coupling enz: 3

What do the screens show for `CN(C(=S)Oc1ccc(C(=O)Nc2ccccc2)cc1)c1ccccc1`?
ELG1 repair inh: 18µM*; Giardia killer: -12; Sfp inh: 3%; Coupling enz: 1

Results for C=CCn1c(N)c(C(=O)Nc2cccc(C)c2)c2nc3ccccc3nc21 ?
ELG1 repair inh: -1%; Giardia killer: -14; Sfp inh: 3%; Coupling enz: -34*

How did COc1cc(-c2nnc(SCC(=O)N(Cc3ccccc3)C(C)(C)C)o2)cc(OC)c1OC do in these assays?
ELG1 repair inh: 21µM*; Giardia killer: -1; Sfp inh: 1%; Coupling enz: 0

What do the screens show for `CCOC(=O)c1c(C)n(C)c2ccc(OCC(O)CN3CCCCCC3)cc12` (stereo not given)?
ELG1 repair inh: 2%; Giardia killer: 8; Sfp inh: -9%; Coupling enz: -1

What do the screens show for `COc1cc(CNc2ccc3[nH]c(=O)[nH]c3c2)ccc1OCC(=O)NC(C)(C)C`?
ELG1 repair inh: -5%; Giardia killer: -4; Sfp inh: -19%; Coupling enz: -30*

Results for NCCC[C@@H](CC(=O)N[C@@H]1CCNC[C@H]1C(=O)N[C@H](CC(=O)N[C@@H](CCC(=O)O)CC(=O)O)Cc1ccccc1)NC(=O)C[C@H](Cc1c[nH]c2ccccc12)NC(=O)[C@@H]1CNCC[C@H]1N ?
Sfp inh: -8%; Coupling enz: 0

How did N#CCCSc1ccccc1NC(=O)c1cc(=O)c2ccccc2o1 do in these assays?
ELG1 repair inh: -14%; Giardia killer: 9; Sfp inh: 22µM*; Coupling enz: -1

What do the screens show for `CC1(C)C=Cc2cc(-c3coc4cc(O)cc(O)c4c3=O)cc(O)c2O1`?
Giardia killer: -16

What do the screens show for `CCC1C/C(=C/c2ccco2)C(=O)/C(=C/c2ccco2)C1` (stereo not given)?
ELG1 repair inh: inconclusive; Sfp inh: 32µM*; Coupling enz: -1

What do the screens show for `Cc1ccc(NC(=O)/C(=C\c2ccc([N+](=O)[O-])cc2)NC(=O)c2ccccc2)cc1`?
ELG1 repair inh: 15%; Giardia killer: -1; Sfp inh: 17%; Coupling enz: 1

Results for Cc1cc(=O)[nH]c(SCC(=O)/C=C2\N(C)c3ccccc3C2(C)C)n1 ?
ELG1 repair inh: -8%; Giardia killer: -4; Sfp inh: -9%; Coupling enz: 9

What do the screens show for `O=[N+]([O-])c1ccc(/C=N/Nc2nc(-c3ccccc3)c3cc(Br)ccc3n2)o1`?
ELG1 repair inh: -14%; Giardia killer: -91*; Sfp inh: 9%; Coupling enz: 12

What do the screens show for `COc1ccc(C(=O)/C=C/C(=O)N(CC(=O)NCCC(C)C)Cc2cccs2)c(O)c1`?
ELG1 repair inh: inconclusive; Giardia killer: -14; Sfp inh: 3.5µM*; Coupling enz: 0

What do the screens show for `O=C(CSC1=NS(=O)(=O)c2ccccc21)Nc1ccccc1`?
ELG1 repair inh: 3%; Giardia killer: 7; Sfp inh: 13µM*; Coupling enz: 0

How did Cc1nn(-c2ccccc2)c2c1C(c1ccc([N+](=O)[O-])cc1)N1C(=N2)C(=O)Nc2ccccc21 (stereo not given) do in these assays?
ELG1 repair inh: 23µM*; Giardia killer: -8; Sfp inh: -9%; Coupling enz: 2

How did COc1ccc(NC(=O)c2c(NC(=O)CCC(=O)O)sc(-c3ccccc3)c2C)cc1 do in these assays?
ELG1 repair inh: -17%; Giardia killer: -12; Sfp inh: 16µM*; Coupling enz: -2

What do the screens show for `COc1ccc2[nH]c3c(=S)nc[nH]c3c2c1`?
ELG1 repair inh: 13%; Giardia killer: 1; Sfp inh: 50µM*; Coupling enz: -6

What do the screens show for `CCS(=O)(=O)Nc1cccc(C2=NN(S(=O)(=O)CC)C(c3cccs3)C2)c1` (stereo not given)?
ELG1 repair inh: -8%; Giardia killer: 4; Sfp inh: 19%

Results for COc1ccc(NC(=O)c2ccco2)c(OC)c1 ?
ELG1 repair inh: inconclusive; Giardia killer: 5; Sfp inh: -6%; Coupling enz: -3

How did CC1(C)Cc2c(c(-c3ccco3)nc3sc4c(NCCN5CCOCC5)ncnc4c23)CO1 do in these assays?
ELG1 repair inh: inconclusive; Giardia killer: 15; Sfp inh: -4%; Coupling enz: -1

What do the screens show for `O=C(NCC1CCN(c2ccc(S(=O)(=O)N3CCOCC3)cc2)CC1)Nc1ccccc1`?
ELG1 repair inh: 15µM*; Giardia killer: -11; Sfp inh: 8%; Coupling enz: 0

Bioassay records (PubChem)
